Inconclusive results are not listed. The source made the active and inactive calls. Calls follow the shape of the dose curve; as a rule, active = well fitted curve in the direction sought with a large enough effect; inconclusive = small, poorly fitted or top-dose-only effect, or another doubt; inactive = no such curve, though single readings can be large; an effect the other way counts as inactive or inconclusive.
What was measured:
[1] = Quantitative High-Throughput drug screen in 47 multiple myeloma cell lines against the NCATS MIPE library collection: AMO1_DSMZ cell viability assay (AID 1918927; also: nearly all actives have a fitted effect of over 30% in size)
In short: (§1)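 Approved and investigational drugs from MIPE 4.0 were added by pin tool to 500 cells per well. After 48 hours at 37C, ATP-based CellTiter-Glo luminescence indicated remaining viability.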

[2] = Quantitative High-Throughput drug screen in 47 multiple myeloma cell lines against the NCATS MIPE library collection: ARD_JJKsccE7 cell viability assay (AID 1918929;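 as to viability: 100% = DMSO-only wells and 0% = media-only wells without cells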)
In short: as §1

[3] = Quantitative High-Throughput drug screen in 47 multiple myeloma cell lines against the NCATS MIPE library collection: KMM1_JCRB cell viability assay (AID 1918960); also: nearly all actives have a fitted effect of over 30% in size
In short: (§2)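 Viability screen: myeloma cells (500/well) incubated 48 h at 37 °C, humidified 5% CO2, with pinned library compounds; CellTiter-Glo added, luminescence read; DMSO wells set 100%, medium-only wells 0%.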

[4] = Quantitative High-Throughput drug screen in 47 multiple myeloma cell lines against the NCATS MIPE library collection: Karpas417_ECACC cell viability assay (AID 1918961); conditions: Karpas417 myeloma viability, CellTiter-Glo ATP luminescence, 48 h; viability (% of DMSO): at 45.8 µM (top of the series);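 as to viability (% of DMSO): 100% = DMSO only wells and 0% = media only wells without cells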
In short: (§3)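 Relative luminescence from CellTiter-Glo served as the viability signal, referenced to DMSO-treated (100%) and cell-free medium (0%) controls. Treatment lasted 48 hours at 37C with 500 cells per well.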

[5] = Quantitative High-Throughput drug screen in 47 multiple myeloma cell lines against the NCATS MIPE library collection: KHM11_PLB cell viability assay (AID 1918962); also: nearly all actives have a fitted effect of over 35% in size
In short: as §3

[6] = Quantitative High-Throughput drug screen in 47 multiple myeloma cell lines against the NCATS MIPE library collection: JIM3_ECACC cell viability assay (AID 1918963; also: nearly all actives have a fitted effect of over 35% in size)
In short: as §3

[7] = Quantitative High-Throughput drug screen in 47 multiple myeloma cell lines against the NCATS MIPE library collection: H1112_PLB cell viability assay (AID 1918967; also: nearly all actives have a fitted effect of over 30% in size)
In short: as §1

[8] = Quantitative High-Throughput drug screen in 47 multiple myeloma cell lines against the NCATS MIPE library collection: KMS27_JCRB cell viability assay (AID 1918970); also: nearly all actives have a fitted effect of over 30% in size;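 as to viability (% of DMSO): 100% = DMSO-only wells and 0% = media-only wells without cells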
In short: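 KMS27_JCRB myeloma cells, 500 per well, exposed 48 h at 37 C, 5% CO2 to MIPE 4.0 compounds. Viability from ATP by CellTiter-Glo luminescence, normalized to DMSO (100%) and medium-only (0%) wells.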

[9] = Quantitative High-Throughput drug screen in 47 multiple myeloma cell lines against the NCATS MIPE library collection: KMS12PE_JCRB cell viability assay (AID 1918972); also: nearly all actives have a fitted effect of over 30% in size
In short: as §3

[10] = Quantitative High-Throughput drug screen in 47 multiple myeloma cell lines against the NCATS MIPE library collection: KMS21BM_JCRB cell viability assay (AID 1918974); conditions: ATP luminescence, 48 h; viability: at 45.8 µM (top of the series) unless noted
In short: as §1

[11] = Quantitative High-Throughput drug screen in 47 multiple myeloma cell lines against the NCATS MIPE library collection: MMM1_PLB cell viability assay (AID 1918976); also: nearly all actives have a fitted effect of over 35% in size
In short: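 Readout: median RLU from CellTiter-Glo after 5 min at room temperature. Preceding step was 48 h drug treatment of 500 cells/well at 37 °C, 5% CO2, with DMSO-only and media-only control wells.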

[12] = Quantitative High-Throughput drug screen in 47 multiple myeloma cell lines against the NCATS MIPE library collection: JIM1_ECACC cell viability assay (AID 1918964)
In short: as §1

[13] = Quantitative High-Throughput drug screen in 47 multiple myeloma cell lines against the NCATS MIPE library collection: INA6_PLB cell viability assay (AID 1918965; also: nearly all actives have a fitted effect of over 55% in size)
In short: as §3

[14] = Quantitative High-Throughput drug screen in 47 multiple myeloma cell lines against the NCATS MIPE library collection: Karpas25_ECACC cell viability assay (AID 1918968; also: nearly all actives have a fitted effect of over 35% in size)
In short: as §1

[15] = Quantitative High-Throughput drug screen in 47 multiple myeloma cell lines against the NCATS MIPE library collection: KMS12BM_JCRB cell viability assay (AID 1918971); also: nearly all actives have a fitted effect of over 35% in size
In short: (§4)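 Inhibition of cell viability is measured here. Each line was plated at 500 cells per well, treated with MIPE 4.0 drugs, kept 48 hours at 37C, then assayed for ATP content by CellTiter-Glo luminescence.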

[16] = Quantitative High-Throughput drug screen in 47 multiple myeloma cell lines against the NCATS MIPE library collection: KMS20_JCRB cell viability assay (AID 1918973); also: nearly all actives have a fitted effect of over 45% in size
In short: as §1

[17] = Quantitative High-Throughput drug screen in 47 multiple myeloma cell lines against the NCATS MIPE library collection: KMS26_JCRB cell viability assay (AID 1918975); also: nearly all actives have a fitted effect of over 45% in size
In short: as §4

[18] = Quantitative High-Throughput drug screen in 47 multiple myeloma cell lines against the NCATS MIPE library collection: ARP1_JJKsccF8 cell viability assay (AID 1918928; also: nearly all actives have a fitted effect of over 40% in size)
In short: as §2

[19] = Quantitative High-Throughput drug screen in 47 multiple myeloma cell lines against the NCATS MIPE library collection: JJN3_DSMZ cell viability assay (AID 1918966; also: nearly all actives have a fitted effect of over 50% in size)
In short: as §1

[20] = Quantitative High-Throughput drug screen in 47 multiple myeloma cell lines against the NCATS MIPE library collection: Karpas620_DSMZ cell viability assay (AID 1918959); also: nearly all actives have a fitted effect of over 30% in size;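 as to viability (% of DMSO): 100% = DMSO-only wells and 0% = cell-free media-only wells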
In short: as §3
Potency is read from the fitted curve at half-maximal effect.

With `CC=C(C)C(=O)O[C@H]1C(C)=C[C@]23C(=O)[C@@H](C=C(CO)[C@@H](O)[C@]12O)[C@H]1[C@@H](C[C@H]3C)C1(C)C` the Potency [1] was 18.7 µM (active), the Potency [2] was 11.8 µM (active) and the Potency [3] was 11.8 µM (active). For the same compound, the Potency [4] was 0.209 µM (active), the Potency [5] was 3.72 µM (active) and the Potency [6] was 18.7 µM (active). The Potency [7] was 0.526 µM (active), the Potency [8] was 9.35 µM (active) and the Potency [9] was 18.7 µM (active). The Potency [10] was 8.33 µM (active) and the Potency [11] was 18.7 µM (active).
In the case of `CC(C)n1cnc2c(NCCCCCCNC(=O)OC(C)(C)C)nc(NCCO)nc21`, the Potency [1] is reported as 4.69 µM (active), the Potency [2] is reported as 5.9 µM (active) and the Potency [6] is reported as 18.7 µM (active). The Potency [12] was “inactive”, the Potency [13] was 23.5 µM (active) and the Potency [7] was 23.5 µM (active). For the same compound, the Potency [14] was 23.5 µM (active), the Potency [15] was 18.7 µM (active) and the Potency [16] was 1.05 µM (active). For the same compound, the Potency [17] was 23.5 µM (active) and the Potency [11] was 18.7 µM (active).
With `C=C1C(=O)OC(CCCCCCCC)C1C(=O)O` (stereo not drawn) the Potency [1] was “inactive”, the Potency [18] was “inactive” and the viability (% of DMSO) [4] was 74% (active). For the same compound, the Potency [5] was “inactive”, the Potency [12] was “inactive” and the Potency [13] was 18.7 µM (active). The Potency [14] was 26.4 µM (active) and the Potency [8] was “inactive”.
For `CC(C)(C)OC(=O)N[C@H]1CCCCCC=C[C@@H]2C[C@@]2(C(=O)NS(=O)(=O)C2CC2)NC(=O)[C@@H]2C[C@@H](OC(=O)N3Cc4cccc(F)c4C3)CN2C1=O`, the Potency [1] was “inactive”, the Potency [18] was “inactive” and the Potency [5] was “inactive”. The Potency [6] was “inactive”, the Potency [7] was “inactive” and the Potency [8] was “inactive”. The Potency [15] was “inactive”, the Potency [9] was 13.2 µM (active) and the Potency [16] was “inactive”.
For `COc1cc2ncnc(-n3nc(-c4ccccn4)nc3N)c2cc1OC`, the Potency [1] was “inactive”, the Potency [2] was 0.743 µM (active) and the Potency [3] was 1.05 µM (active). The Potency [4] was 0.132 µM (active), the Potency [5] was 5.9 µM (active) and the Potency [6] was 8.33 µM (active). The Potency [19] was 4.69 µM (active), the Potency [7] was 0.743 µM (active) and the Potency [14] was 0.743 µM (active). For the same compound, the Potency [8] was 0.0935 µM (active), the Potency [15] was 7.43 µM (active) and the Potency [9] was 1.32 µM (active). For the same compound, the Potency [16] was 6.62 µM (active) and the Potency [17] was 14.8 µM (active).
For `CC(C)OC(=O)C(C)(C)Oc1ccc(C(=O)c2ccc(Cl)cc2)cc1`, the Potency [1] was “inactive”, the Potency [2] was “inactive” and the Potency [20] was “inactive”. The Potency [3] was “inactive”, the Potency [6] was “inactive” and the Potency [19] was 16.6 µM (active). For the same compound, the Potency [15] was 13.2 µM (active), the Potency [17] was 11.8 µM (active) and the Potency [11] was 18.7 µM (active).
In the case of `Cc1ccc([C@@H]2O[C@H](CO)[C@@H](O)[C@H](O)[C@@H]2O)cc1Cc1ccc(-c2ccc(F)cc2)s1`, the Potency [1] is reported as 18.7 µM (active), the Potency [2] is reported as 20.9 µM (active) and the Potency [3] is reported as 16.6 µM (active). The Potency [7] was “inactive”, the Potency [8] was 23.5 µM (active) and the Potency [15] was “inactive”. The Potency [9] was 20.9 µM (active).
With `O=C(NCc1ccncc1)C12C[C@H]3C[C@@H](C1)CC(c1ccc(Cl)cc1)(C3)C2` the Potency [1] was 9.35 µM (active), the Potency [2] was 18.7 µM (active) and the Potency [3] was 23.5 µM (active). For the same compound, the Potency [6] was 23.5 µM (active), the Potency [12] was 13.2 µM (active) and the Potency [13] was 20.9 µM (active). For the same compound, the Potency [7] was 13.2 µM (active), the Potency [14] was 20.9 µM (active) and the Potency [8] was 8.33 µM (active). For the same compound, the Potency [15] was 20.9 µM (active), the Potency [9] was 26.4 µM (active) and the Potency [10] was 13.2 µM (active).
In the case of `CC(=O)Oc1cc2c(s1)CCN(C(C(=O)C1CC1)c1ccccc1F)C2` (stereo not drawn), the Potency [1] is reported as 1.87 µM (active), the Potency [18] is reported as 1.32 µM (active) and the Potency [13] is reported as 4.69 µM (active). For the same compound, the Potency [19] was 2.35 µM (active), the Potency [7] was 2.96 µM (active) and the Potency [14] was 1.87 µM (active).
For `CCN(CC)CCOc1ccc(C(=C(Cl)c2ccccc2)c2ccccc2)cc1`, the Potency [1] was 18.7 µM (active), the Potency [18] was “inactive” and the Potency [6] was “inactive”. For the same compound, the Potency [13] was “inactive”, the Potency [14] was “inactive” and the Potency [15] was “inactive”. For the same compound, the Potency [10] was 18.7 µM (active) and the Potency [11] was “inactive”.
In the case of `O=C(O)c1c(Cl)c(Cl)c(Cl)c(Cl)c1-c1c2cc(I)c(=O)c(I)c-2oc2c(I)c(O)c(I)cc12`, the Potency [1] is reported as 13.2 µM (active), the Potency [2] is reported as 8.33 µM (active) and the Potency [20] is reported as 14.8 µM (active). The Potency [6] was 7.43 µM (active), the Potency [12] was 2.35 µM (active) and the Potency [13] was 10.5 µM (active). For the same compound, the Potency [19] was 5.9 µM (active), the Potency [7] was 3.32 µM (active) and the Potency [14] was 7.43 µM (active). For the same compound, the Potency [9] was 10.5 µM (active).
With `CC1(C)Cc2c(sc(NC(=S)NC(=O)c3ccccc3)c2C(=O)O)CO1` the Potency [1] was “inactive”, the Potency [5] was “inactive” and the Potency [12] was “inactive”.
In the case of `CC(=O)N(C)C1(c2ccccc2)CCN(CCC[C@]2(c3ccc(Cl)c(Cl)c3)CCCN(C(=O)c3ccccc3)C2)CC1`, the Potency [1] is reported as 10.5 µM (active), the Potency [2] is reported as 20.9 µM (active) and the Potency [6] is reported as 20.9 µM (active). The Potency [13] was 10.5 µM (active), the Potency [19] was 18.7 µM (active) and the Potency [7] was 20.9 µM (active). For the same compound, the Potency [8] was 23.5 µM (active), the Potency [15] was 20.9 µM (active) and the Potency [9] was 7.43 µM (active). For the same compound, the Potency [16] was 4.69 µM (active) and the Potency [11] was 20.9 µM (active).
With `CNC(=O)c1ccccc1Sc1ccc2c(C=Cc3ccccn3)n[nH]c2c1` the Potency [1] was 2.64 µM (active), the Potency [3] was 3.32 µM (active) and the Potency [7] was 0.296 µM (active). For the same compound, the Potency [15] was 16.6 µM (active) and the Potency [9] was 1.66 µM (active).
With `COc1ccc(-c2cc(=O)c3c(O)cc(O)cc3o2)cc1O` the Potency [1] was 5.26 µM (active), the Potency [2] was 6.62 µM (active) and the Potency [6] was 7.43 µM (active). For the same compound, the Potency [12] was 9.35 µM (active), the Potency [14] was 3.72 µM (active) and the Potency [9] was 5.9 µM (active). For the same compound, the Potency [16] was 4.18 µM (active) and the Potency [11] was 0.935 µM (active).
With `Cc1cccc(Nc2nc(-c3ccncc3)cs2)c1` the Potency [1] was 11.8 µM (active), the Potency [6] was 20.9 µM (active) and the Potency [13] was 18.7 µM (active). The Potency [7] was 18.7 µM (active), the Potency [8] was 18.7 µM (active) and the Potency [9] was 14.8 µM (active).
